# Active and inactive are the calls of the source.
# Experiments:
# [1] = target: Albumin (Bos taurus) (UniProt P02769); assay: bovine serum albumin binders on microarray, profiling panel, artefact control for SMM control protein annotation, biochemical, small-molecule microarray, Alexa647 label, 635/667 nm fluorescence (AID 1118); details: BSA-A647 binding, fluorescence 635 nm, higher = more signal;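 also: score merges 667 nm emission intensity and signal-to-noise per printed compound spot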
# [2] = small-molecule microarray binders of probe aXIP, primary screen, biochemical, NeuroSMM set, 635/667 nm fluorescence (AID 1119); details: higher = more signal, called active from +8 up or from −8 down;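 also: probe is the protein aXip251-270 applied at 1 µg/mL to compound-printed slides; binding of probe to printed compounds measured as 667 nm fluorescence plus signal to noise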
# [3] = small-molecule binders of probe aNOTCH3, primary screen, biochemical, small-molecule microarray, 635/667 nm fluorescence (AID 1120); details: higher = more signal;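 also: probe is a biotin-tagged antibody raised against NOTCH3 rather than NOTCH3 protein; score merges spot fluorescence near 667 nm with spot signal to noise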
# [4] = small-molecule binders of probe aNOTCH2, primary screen, biochemical, small-molecule microarray, 635/667 nm fluorescence (AID 1121); details: higher = more signal;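 also: score merges feature fluorescence read at 667 nm with its signal to noise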
# [5] = target: Carbonic anhydrase 2 (Homo sapiens) (UniProt P00918); assay: CAII small-molecule binders, profiling panel, biochemical, small-molecule microarray, Alexa647-labelled CAII (AID 1122); details: CAII-A647 binding fluorescence, higher = more signal
# [6] = COS7 lysate on small-molecule microarray, probe aHis, 635 nm (AID 1123); details: COS7 cell lysate, fluorescence, higher = more signal;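 also: z-score combines 667nm fluorescence intensity with signal-to-noise per printed compound spot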
# [7] = compound binding in COS7 lysate, probe aLAP1, primary screen, cell lysate, small-molecule microarray (AID 1124); details: probe aLAP1, fluorescence, higher = more signal;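 also: lysate comes from COS7 cells expressing LAP1 and is applied at 0.3 µg/mL; score merges spot fluorescence near 667 nm with signal-to-noise over triplicate slides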
# [8] = tested on: Sam68 (KHDRBS1); assay: Sam68 small-molecule binders, primary screen, biochemical, small-molecule microarray, 635 nm fluorescence (AID 1125); details: small-molecule microarray binding, higher = more signal;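 also: score merges 667 nm channel intensity with signal to noise over triplicate slides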
# [9] = tested on: Chordin-like protein 2 (CHRDL2); assay: CHRDL2 small-molecule binders, primary screen, biochemical, small-molecule microarray, 635 nm fluorescence (AID 1126); details: small-molecule microarray binding, fluorescence 635 nm; higher = more signal;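 also: printed compound slides probed with Chrdl2 protein at 4 µg/mL for 1 h at 4 C; score merges 667 nm emission intensity with signal to noise over three replicate slides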
# [10] = target: Concanavalin-A (Canavalia ensiformis) (UniProt P02866); assay: ConA small-molecule binders, primary screen, artefact control for SMM control protein annotation, biochemical, small-molecule microarray, Alexa647 label, 635 nm (AID 1127); details: ConA-A647 binding fluorescence, higher = more signal;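 also: z combines 667 nm emission intensity with signal-to-noise across three replicate slides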
# [11] = anti-His antibody binders, primary screen, artefact control for SMM control protein annotation, biochemical, small-molecule microarray, 635 nm fluorescence (AID 1128); details: anti-His Alexa647 antibody binding, higher = more signal;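 also: score merges feature fluorescence with signal-to-noise for each printed compound spot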
# [12] = tested on: Human papillomavirus type 1a E7 protein (residues 1-88); assay: HPV1a E7 small-molecule binders, primary screen, biochemical, small-molecule microarray, residues 1-88, 635 nm (AID 1129); details: small-molecule microarray binding, fluorescence 635 nm; higher = more signal
# [13] = target: Focal adhesion kinase 1 (Homo sapiens) (UniProt Q05397); assay: small-molecule microarray binders of FAK, primary screen, biochemical, 635/667 nm fluorescence, BSA, DTT (AID 1130); details: PTK2 binding, 635 nm fluorescence, higher = more signal;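 also: composite of spot emission at 667 nm and signal to noise over triplicate slides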
# [14] = tested on: Fibrinogen (Alexa647-labelled); assay: fibrinogen binders on compound microarrays, profiling panel, artefact control for SMM control-protein annotation, biochemical, small-molecule microarray, 635/667 nm fluorescence (AID 1131); details: fibrinogen-A647 binding fluorescence, higher = more signal;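 also: z-score merges 667 nm fluorescence with per-spot signal-to-noise over triplicate slides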
# [15] = target: Follistatin (Homo sapiens) (UniProt P19883); assay: follistatin binders on small-molecule microarrays, primary screen, biochemical, small-molecule microarray, 635/667 nm fluorescence (AID 1132); details: FST binding, 635 nm fluorescence, higher = more signal
# [16] = target: Fibroblast growth factor 2 (Homo sapiens) (UniProt P09038); assay: FGF2 binders on small-molecule microarrays, primary screen, biochemical, small-molecule microarray, 635/667 nm fluorescence (AID 1133); details: small-molecule microarray binding, FGF2, fluorescence 635/667; higher = more signal
# [17] = mitochondrial membrane potential change in A549 cells, profiling panel, cell-based, JC-1 fluorescence, basal, 24 h, 100 nL (AID 1138); details: higher = more signal;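 also: A549 lung adenocarcinoma cells under basal conditions with no added stimulus; test concentration not given here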
# [18] = tested on: Lefty1; assay: Lefty1 binders on small-molecule microarrays, primary screen, biochemical, small-molecule microarray, 635/667 nm fluorescence (AID 1139); details: small-molecule microarray binding, fluorescence 635/667; higher = more signal
# [19] = tested on: wheat germ agglutinin (Triticum aestivum), Alexa647-labelled; assay: wheat germ agglutinin binders on compound microarrays, profiling panel, artefact control for SMM control-protein annotation, biochemical, small-molecule microarray, 635/667 nm fluorescence (AID 1140); details: WGA-A647 binding, 635 nm fluorescence, higher = more signal;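 also: score merges 667 nm feature emission with signal to noise over triplicate slides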
# [20] = target: Luciferin 4-monooxygenase (Photinus pyralis) (UniProt P08659); assay: firefly luciferase enzyme inhibitors, primary screen, biochemical, luminescence, purified enzyme, 2006 set (AID 1141); details: SteadyGlo luminescence, 30 min, higher = more signal, called active from +8 up or from −8 down;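 also: cell-free assay with purified firefly luciferase at 100 ng per well in PBS; test concentration not given here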
# Sequence of Luciferin 4-monooxygenase (Photinus pyralis) (P08659 whole entry, looked up): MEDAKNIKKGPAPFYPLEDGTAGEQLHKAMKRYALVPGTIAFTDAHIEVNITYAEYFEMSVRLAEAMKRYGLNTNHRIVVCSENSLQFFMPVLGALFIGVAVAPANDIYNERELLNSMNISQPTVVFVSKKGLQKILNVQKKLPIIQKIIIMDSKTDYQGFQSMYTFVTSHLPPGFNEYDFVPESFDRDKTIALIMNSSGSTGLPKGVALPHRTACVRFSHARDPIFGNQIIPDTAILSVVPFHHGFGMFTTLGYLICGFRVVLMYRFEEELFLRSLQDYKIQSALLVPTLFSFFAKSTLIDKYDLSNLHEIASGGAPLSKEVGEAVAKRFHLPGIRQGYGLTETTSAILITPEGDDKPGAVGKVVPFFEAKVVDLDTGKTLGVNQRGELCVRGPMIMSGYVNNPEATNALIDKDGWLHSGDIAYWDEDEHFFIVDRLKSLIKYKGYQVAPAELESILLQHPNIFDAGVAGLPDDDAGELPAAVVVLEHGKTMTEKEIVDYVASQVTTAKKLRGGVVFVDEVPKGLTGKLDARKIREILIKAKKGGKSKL
# Sequence of Fibroblast growth factor 2 (Homo sapiens) (P09038 whole entry, looked up): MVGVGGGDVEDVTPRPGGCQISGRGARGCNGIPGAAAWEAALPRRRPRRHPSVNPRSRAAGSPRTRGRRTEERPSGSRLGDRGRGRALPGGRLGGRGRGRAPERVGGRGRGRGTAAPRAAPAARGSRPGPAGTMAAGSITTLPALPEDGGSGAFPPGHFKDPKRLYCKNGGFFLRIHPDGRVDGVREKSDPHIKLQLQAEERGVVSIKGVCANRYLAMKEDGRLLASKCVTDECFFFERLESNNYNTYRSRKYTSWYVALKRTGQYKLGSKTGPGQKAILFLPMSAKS
# Sequence of Follistatin (Homo sapiens) (P19883 whole entry, looked up): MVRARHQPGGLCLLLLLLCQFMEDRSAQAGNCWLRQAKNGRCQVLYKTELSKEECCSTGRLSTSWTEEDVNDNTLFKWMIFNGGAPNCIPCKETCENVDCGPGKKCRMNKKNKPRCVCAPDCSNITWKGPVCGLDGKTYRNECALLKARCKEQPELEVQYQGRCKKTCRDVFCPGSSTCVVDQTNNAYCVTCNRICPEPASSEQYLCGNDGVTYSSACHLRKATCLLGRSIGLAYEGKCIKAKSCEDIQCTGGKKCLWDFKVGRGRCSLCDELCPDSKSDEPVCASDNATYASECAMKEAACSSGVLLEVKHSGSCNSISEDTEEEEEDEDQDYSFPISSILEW
# Sequence of Albumin (Bos taurus) (P02769 whole entry, looked up): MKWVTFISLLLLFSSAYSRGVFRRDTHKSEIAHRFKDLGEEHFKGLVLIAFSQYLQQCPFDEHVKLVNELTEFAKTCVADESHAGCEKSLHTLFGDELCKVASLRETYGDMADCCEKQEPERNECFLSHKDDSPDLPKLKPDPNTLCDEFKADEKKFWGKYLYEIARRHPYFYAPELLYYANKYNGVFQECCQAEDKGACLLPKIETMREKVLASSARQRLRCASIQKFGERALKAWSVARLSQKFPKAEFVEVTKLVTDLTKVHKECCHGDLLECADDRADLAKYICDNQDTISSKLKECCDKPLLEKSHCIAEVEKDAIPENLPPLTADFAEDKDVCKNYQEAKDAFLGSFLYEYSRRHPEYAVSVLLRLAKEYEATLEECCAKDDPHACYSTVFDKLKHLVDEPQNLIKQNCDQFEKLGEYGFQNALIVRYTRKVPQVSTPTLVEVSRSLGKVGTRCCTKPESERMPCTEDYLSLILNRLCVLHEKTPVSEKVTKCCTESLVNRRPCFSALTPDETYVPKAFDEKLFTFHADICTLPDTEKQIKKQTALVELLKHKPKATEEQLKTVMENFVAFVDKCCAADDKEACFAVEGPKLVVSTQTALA
# Sequence of Concanavalin-A (Canavalia ensiformis) (P02866 whole entry, looked up): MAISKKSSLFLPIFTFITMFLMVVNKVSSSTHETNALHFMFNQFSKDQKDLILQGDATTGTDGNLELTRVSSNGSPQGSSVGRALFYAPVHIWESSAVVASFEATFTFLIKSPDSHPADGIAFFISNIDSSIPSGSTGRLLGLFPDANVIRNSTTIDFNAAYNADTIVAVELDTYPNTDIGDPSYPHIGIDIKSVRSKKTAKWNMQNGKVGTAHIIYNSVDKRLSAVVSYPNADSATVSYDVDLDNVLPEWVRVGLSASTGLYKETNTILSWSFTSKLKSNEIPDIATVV
# Sequence of Focal adhesion kinase 1 (Homo sapiens) (Q05397 whole entry, looked up): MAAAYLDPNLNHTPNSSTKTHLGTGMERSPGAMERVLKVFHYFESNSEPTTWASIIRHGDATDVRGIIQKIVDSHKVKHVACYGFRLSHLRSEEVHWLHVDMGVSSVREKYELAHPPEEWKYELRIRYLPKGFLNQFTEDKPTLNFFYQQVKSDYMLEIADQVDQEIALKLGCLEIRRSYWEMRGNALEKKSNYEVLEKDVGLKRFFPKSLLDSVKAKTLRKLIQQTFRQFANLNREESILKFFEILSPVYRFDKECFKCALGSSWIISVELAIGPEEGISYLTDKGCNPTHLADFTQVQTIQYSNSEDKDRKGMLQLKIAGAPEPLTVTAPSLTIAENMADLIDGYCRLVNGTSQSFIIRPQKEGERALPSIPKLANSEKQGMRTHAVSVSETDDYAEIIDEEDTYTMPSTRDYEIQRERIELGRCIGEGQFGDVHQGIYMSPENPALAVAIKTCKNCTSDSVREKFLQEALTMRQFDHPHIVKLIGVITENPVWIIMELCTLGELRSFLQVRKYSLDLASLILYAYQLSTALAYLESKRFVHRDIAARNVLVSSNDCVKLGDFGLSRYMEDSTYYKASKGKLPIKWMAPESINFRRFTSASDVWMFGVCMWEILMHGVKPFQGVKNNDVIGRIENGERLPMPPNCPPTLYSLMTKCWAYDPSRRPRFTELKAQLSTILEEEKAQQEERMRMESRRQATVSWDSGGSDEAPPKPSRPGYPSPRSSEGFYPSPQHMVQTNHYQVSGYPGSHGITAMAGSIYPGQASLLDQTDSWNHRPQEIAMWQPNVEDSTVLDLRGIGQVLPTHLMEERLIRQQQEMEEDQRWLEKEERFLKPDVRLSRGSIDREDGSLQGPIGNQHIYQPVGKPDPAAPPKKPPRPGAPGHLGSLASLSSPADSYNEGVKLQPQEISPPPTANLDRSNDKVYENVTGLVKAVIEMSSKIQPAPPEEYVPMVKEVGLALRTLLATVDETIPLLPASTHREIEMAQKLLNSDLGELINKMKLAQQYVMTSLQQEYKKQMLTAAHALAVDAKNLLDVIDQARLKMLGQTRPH
Structure (SMILES),composite z-score [1],composite Z-score [2],composite z-score [3],composite z-score [4],composite z-score [5],composite z-score [6],composite z-score [7],composite z-score [8],composite z-score [9],composite z-score [10],composite z-score [11],composite z-score [12],composite z-score [13],composite z-score [14],composite z-score [15],composite z-score [16],z-score [17],composite z-score [18],composite z-score [19],z-score [20]
COC(=O)c1ccc(C(O)C2C=CC3C(=O)N(c4ccccc4)C(=O)C3N2Nc2ccc(C#N)cc2)o1 (stereo not given),0.887,-0.336 (inactive),0.0282,-0.0878,0.436,2.85,0.387,0.735,0.0997,0.635,0.355,0.889,0.303,1,0.62,0.275,0.385,-0.0841,0.475,-1.32 (inactive)
[N-]=[N+]=NCc1ccccc1C[C@]1(C(=O)O)N=C(c2ccc(OCCCO)cc2)O[C@H]1c1ccccc1,0.954,-0.37 (inactive),-0.0414,-0.0633,0.685,1.79,0.249,0.52,-0.741,1.11,1.29,1.13,0.165,0.687,0.0944,0.87,0.0539,-1.43,1.2,0.414 (inactive)
O=C1C2C=CC(C(O)c3ccc(B(O)O)cc3)N(Nc3ccccc3)C2C(=O)N1c1ccccc1 (stereo not given),0.764,0.387 (inactive),0.127,-0.0438,0.793,0.408,-0.0389,-0.346,-0.0149,-0.874,0.56,-0.935,1.44,-0.0877,0.0669,-0.581,-1.4,-0.698,-0.0504,-0.331 (inactive)
C=C(CCCC)C(=O)CC[C@H](OC(=O)c1cccnc1)c1cccc(OCCO)c1,-0.39,0.087 (inactive),-0.0242,-0.14,0.771,-0.112,0.0948,0.269,0.225,-0.106,0.637,-0.395,-0.262,-0.847,0.254,0.275,1.28,0.563,-0.288,-1.2 (inactive)
COC(=O)c1ccc(OC)c(/C=C\CC(OC(C)=O)c2ccccc2)c1 (stereo not given),0.652,-0.192 (inactive),-0.276,-0.149,0.971,0.718,-0.0984,-0.215,1.1,1.15,0.838,0.255,-0.0638,0.775,0.946,0.933,-0.363,0.741,1.11,-0.454 (inactive)
CCCC[C@H]1OB(O)C[C@H]2C1=C(C)C[C@H]1C(=O)N(Cc3ccccc3)C(=O)[C@H]12,0.067,0.252 (inactive),-0.0613,-0.126,0.38,0.257,-0.361,0.663,0.472,0.546,0.201,0.366,0.553,0.311,0.797,1.26,0.625,0.63,-0.144,-1.15 (inactive)
COC(=O)[C@@]1(Cc2ccccc2)[C@H]2c3cc(C(=O)N4CCCC4)n(Cc4ccc(C)o4)c3C[C@H]2CN1C(=O)c1ccccc1,0.905,-0.56 (inactive),0.415,0.0263,0.787,0.597,0.487,0.17,-0.589,-0.289,0.195,1.22,0.752,-0.809,-0.0668,-0.675,0.337,-0.0201,1.18,-2.68 (inactive)
O=C1O[C@@H](c2ccccc2)[C@@H](c2ccccc2)N2[C@@H](c3ccc(O)cc3)[C@]3(C(=O)Nc4ccc(C#CC5(O)CCCCCC5)cc43)[C@@H](C(=O)N3CCCCCCC3)[C@H]12,0.748,6.76 (inactive),2.12,1.06,0.742,3.88,0.894,1.33,1.55,1.12,1.47,1.26,2.74,0.962,1.47,1.62,-0.15,1.68,1.4,-0.593 (inactive)
O=C1O[C@@H](c2ccccc2)[C@@H](c2ccccc2)N2[C@@H](c3ccc(OCCO)cc3)[C@]3(C(=O)Nc4ccc(C#CC5=CCCCC5)cc43)[C@@H](C(=O)O)[C@H]12,0.953,0.556 (inactive),0.206,0.0588,0.499,0.866,0.711,1.3,0.0501,1.16,1.42,1.01,1.31,0.865,0.878,0.34,-2.48,0.46,0.997,-6.59 (inactive)
Cc1c(NC(=O)CC#N)c(=O)n(-c2ccccc2)n1C,0.407,0.676 (inactive),0.0876,-0.193,-0.064,0.0776,0.037,0.529,0.563,0.0636,0.514,0.469,0.616,0.134,0.116,0.291,0.385,0.645,0.114,0.551 (inactive)
O=C(CS)NCCCCCCNC(=O)[C@@H]1C[C@@H]2C(=O)N3CCC[C@H]3C(=O)N2[C@@H]1c1ccc(O)cc1,-0.766,3.04 (inactive),-0.273,-0.116,0.645,2.88,0.827,0.5,0.361,0.443,3.73,1.21,0.887,-0.627,1.16,1.13,-1.13,-0.686,-0.462,-0.315 (inactive)

# Source: PubChem BioAssay
